# In PubChem BioAssay (NCATS):
# Values joined by “and” are separate entries in the source; they are usually repeats but may differ in a detail not shown here. Equal values may be shown once. Results filed as inconclusive are left out. A number with no mark means an inactive call. Active and inactive are the calls of the source. Calls follow the shape of the dose curve; as a rule, active = well fitted inhibition curve with a large enough effect; inconclusive = small, poorly fitted or top-dose-only effect; inactive = flat fitted curve, though single readings scatter.
# What was measured:
# [1] = Drug repurposing screens with cells derived from glioblastoma tumor samples (AID 1345199); settings: GBM patient neurospheres viability, ATP luminescence, 48 h; also: nearly all actives have a fitted effect of over 40% in size
# Outline: (§1)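 Primary testing used CD133+ neurospheres from four GBM patients, seven concentrations, 48 h exposure and ATP-based viability; confirmation added three slower-growing patient lines.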
# astro = control astrocytes; test: as above; settings: viability, ATP luminescence, 48 h; series mostly up to 45.9 µM
# Outline: as §1
# [2] = at 45.9 µM (top of the series), tumour line B
# [3] = at 45.9 µM (top of the series), tumour line D
# [4] = at 46 µM (top of the series), tumour line A
# [5] = at 46.1 µM (top of the series), tumour line C
# % is scaled to controls: 0 for no effect and ±100 for the full control effect; potency is read from the fitted curve at half-maximal effect.
SMILES,"activity, negative = cell killing [1, 2]","activity, negative = cell killing [1, 3]","activity, negative = cell killing [1, 4] [%]","activity, negative = cell killing [1, 5]",Potency (astro),Potency ([1]; tumour line A)
O=C[C@H](O)[C@@H](O)[C@H](O[C@H]1O[C@H](CO)[C@@H](O[C@H]2O[C@H](CO)[C@@H](O)[C@H](O)[C@H]2O)[C@H](O)[C@H]1O)[C@H](O)CO,-5.93%,-7.07%,-21.5,5.59%,inactive,
Cc1[nH]cnc1C[C@H]1CCc2c(C)c3ccccc3n2C1=O,11.6%,-27.1%,-27.2,1.77%,inactive,
CS(=O)(=O)NC(=O)CCC/C=C\C[C@H]1C(=O)C[C@@H](O)[C@@H]1/C=C/[C@H](O)COc1ccccc1,-2.71%,-15.8%,-29.7,0.501%,inactive,
COC[C@H](c1ccc(C(F)(F)F)cc1)N1CCN(C2(C)CCN(C(=O)c3c(C)ncnc3C)CC2)C[C@H]1C,-1.49%,-13.4%,,5.67%,inactive,11.2 µM (active)
CCCCCCCCCCCCCCCC(=O)OCCC1CCN(CCCN2c3ccccc3Sc3ccc(S(=O)(=O)N(C)C)cc32)CC1,-1.24%,-12.7%,-28.1,11%,inactive,
C/C(=C(\CCOC(=O)c1ccccc1)SS/C(CCOC(=O)c1ccccc1)=C(/C)N(C=O)Cc1cnc(C)nc1N)N(C=O)Cc1cnc(C)nc1N,-18%,-28%,,-22.5%,inactive,35.5 µM (active)
O=C1C(c2[nH]c3ccc(S(=O)(=O)O)cc3c2O)=Nc2ccc(S(=O)(=O)O)cc21,-3.91% and -0.988% and -8.05%,-5.52% and -3.79% and -6.7%,-11.9,2.85% and 2.31% and 15%,inactive,
Cn1nnnc1SCC1=C(C(=O)O)N2C(=O)[C@@H](NC(=O)[C@H](OC=O)c3ccccc3)[C@H]2SC1,-10.5%,-17.5%,-11.9,-8.9%,inactive,
CC1(C)C2CC[C@]3(C)[C@H](C(=O)C=C4[C@@H]5C[C@@](C)(C(=O)O)CC[C@]5(C)CC[C@]43C)[C@@]2(C)CC[C@@H]1O[C@H]1O[C@H](C(=O)O)[C@@H](O)[C@H](O)[C@H]1O[C@@H]1O[C@H](C(=O)O)[C@@H](O)[C@H](O)[C@H]1O (stereo not given in full),-4.03%,-9.47%,-26.6,-1.2%,inactive,
C[C@@H]1C[C@H]2C3C[C@H](F)C4=CC(=O)C=CC4(C)[C@@]3(F)[C@@H](O)CC2(C)[C@@]1(O)C(=O)COC(=O)C(C)(C)C (stereo not given in full),-6.93%,-10.7%,,2.01%,inactive,12.6 µM (active)
CCOC(=O)[C@H](CCc1ccccc1)N[C@@H](C)C(=O)N1CC2(C[C@H]1C(=O)O)SCCS2,-13.1%,3.06%,-27.1,2.21%,inactive,
CCCN(CC)C(CC)C(=O)Nc1c(C)cccc1C (stereo not given),-5.49%,-11.8%,-28.6,-9.76%,inactive,
CCN(CC)CCOC(=O)c1ccc(N)cc1Cl,-9.89%,-17.2%,-27.9,-6%,inactive,
CC(=O)OCC(=O)[C@@]1(O)[C@H](C)C[C@H]2[C@@H]3C[C@H](F)C4=CC(=O)C=C[C@]4(C)[C@H]3[C@@H](O)C[C@@]21C,1.71%,2.28%,-12.7,13.2%,inactive,
